Source: PubChem BioAssay (Tox21)
Results filed as inconclusive are left out. Activity calls are given as the source filed them. Unless noted, calls come from the whole dose curve.

Columns and labels:
[1] = Nuclear factor erythroid 2-related factor 2/antioxidant responsive element (Nrf2/ARE) small molecule agonists: qHTS cell viability counter screen in human keratinocytes (AID 1919968; active = well fitted curve in the direction sought with a large enough effect in the repeat runs; an effect the other way counts as inactive or inconclusive; note: nearly all actives have a fitted effect of over 55% in size)
How it was run: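 Viability counter-screen: KeratinoSens reporter cells, DMSO-delivered compounds, 23 h at 37 C, CellTiter-Fluor fluorescence.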

[2] = molecular target: Gonadotropin-releasing hormone receptor (Homo sapiens) (UniProt P30968); assay: Human gonadotropin-releasing hormone receptor (GnRHR) small molecule agonists, calcium flux assay in GnRHR-HEK293 cells (AID 1920063); note: nearly all actives have a fitted effect of over 35% in size
How it was run: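 Tox21-format agonist screen using human GnRHR-expressing HEK293 cells and a fluorescent calcium dye; kinetic 3-min fluorescence reading after compound addition, 15-point concentration series run in triplicate.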

[3] = molecular target: KiSS-1 receptor (Homo sapiens) (UniProt Q969F8); assay: Human kisspeptin (KISS1R) small molecule agonists, calcium flux assay in KISS1R-HEK293 cells (AID 1920064; active = well fitted curve in the direction sought with a large enough effect in the repeat runs; an effect the other way counts as inactive or inconclusive)
How it was run: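 Intracellular calcium mobilization in KISS1R-HEK293 cells was recorded by fluorescence (Ex/Em 480/540) for 3 min following compound addition to cells pre-loaded 1 h with calcium dye.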

[4] = G protein-coupled receptor (GPCR) small molecule agonists, calcium flux assay: HEK293 wild type cell line counter screen (AID 1920065)
How it was run: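 In this agonist-mode screen, ATP is the positive control and DMSO the vehicle. Cells grow 18 h before a 1 h dye incubation at 37 C; signal is taken at Ex/Em 480/540 over 3 min.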

[5] = p53 small molecule agonists, cell-based qHTS assay with human liver microsomes (AID 1963577)
How it was run: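 p53RE-bla reporter cells were pre-incubated 5 h at 37 C, then treated with compounds plus human liver microsomes (0.5 mg/mL final) and NADPH (0.5 mg/mL final) for 16 h at 37 C. Beta-lactamase activity was read by LiveBLAzer fluorescence after 2 h at room temperature.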

[6] = p53 small molecule agonists, cell-based qHTS assay with rat liver microsomes (AID 1963578)
How it was run: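 p53RE-bla cells were exposed to compounds together with rat liver microsomes (0.5 mg/mL final) and NADPH (0.5 mg/mL final) for 16 h at 37 C, then read by LiveBLAzer beta-lactamase fluorescence after 2 h at room temperature.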

[7] = p53 small molecule agonists, cell-based qHTS assay with human liver microsomes: qHTS cell viability counter screen (AID 1963579); note: nearly all actives have a fitted effect of over 45% in size
How it was run: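 p53RE-bla cells (4,000/well) were pre-incubated 5 h at 37 C, then given compounds in DMSO plus human liver microsomes (0.5 mg/mL final) and NADPH (0.5 mg/mL final) for 16 h at 37 C. Viability was read by CellTiter-Glo luminescence.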

[8] = p53 small molecule agonists, cell-based qHTS assay with rat liver microsomes: qHTS cell viability counter screen (AID 1963580); note: nearly all actives have a fitted effect of over 45% in size
How it was run: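 HCT-116 p53RE-bla, 4,000 cells/well, 5 h pre-incubation; cpd + rat liver microsomes 0.5 mg/mL + NADPH 0.5 mg/mL (final); 16 h, 37 C; CellTiter-Glo, 30 min RT; luminescence.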

[9] = p53 small molecule agonists, cell-based qHTS assay: qHTS cell viability counter screen (AID 1963581); note: nearly all actives have a fitted effect of over 45% in size
How it was run: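 Compounds are pinned onto HCT-116 p53RE-bla cells and left 16 h at 37 C. Following the reporter FRET read, ATP is quantified by CellTiter-Glo luminescence after 30 min at room temperature.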

[10] = p53 small molecule agonists, cell-based qHTS assay (AID 1963582; active = well fitted activation curve with a large enough effect in the signal ratio in the repeat runs, not every such curve was filed as active; the % refers to the signal ratio)
How it was run: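 Agonist activity was scored from beta-lactamase FRET fluorescence in p53RE-bla cells treated 16 h at 37 C with compounds in DMSO, substrate incubation being 2 h at room temperature.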

[11] = molecular target: 5-hydroxytryptamine receptor 2A (Homo sapiens) (UniProt P28223); assay: 5-hydroxytryptamine receptor 2A (HTR2A) small molecule antagonists, cell-based qHTS assay (AID 1963586); note: nearly all actives have a fitted effect of over 45% in size
How it was run: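 Antagonist-mode intracellular calcium assay: DOI (4 nM) added after 5 min compound pre-incubation at room temperature to dye-loaded HTR2A-CHO cells. Fluorescence followed for 3 min, sampled every second.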

[12] = molecular target: 5-hydroxytryptamine receptor 2A (Homo sapiens) (UniProt P28223); assay: 5-hydroxytryptamine receptor 2A (HTR2A) small molecule agonists, cell-based qHTS assay (AID 1963587); note: nearly all actives have a fitted effect of over 30% in size
How it was run: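 Kinetic calcium-flux fluorescence (2 min, 1 sec intervals) after compound addition in agonist mode. HTR2A-CHO cells were cultured 18 h, then dye-loaded 1 h at 37 C.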

[13] = molecular target: Muscarinic acetylcholine receptor M1 (Homo sapiens) (UniProt P11229); assay: Cholinergic receptor muscarinic 1 (CHRM1) small molecule antagonists, cell-based qHTS assay (AID 1963588); note: nearly all actives have a fitted effect of over 40% in size
How it was run: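 CHRM1-CHO calcium-flux assay, antagonist mode. Cells were seeded 18 h, dye-loaded 1 h at 37 C and given compound for 5 min at RT, then acetylcholine was added at 50nM. FDSS fluorescence was read 3 min; 15 concentrations, three runs.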

[14] = molecular target: Muscarinic acetylcholine receptor M1 (Homo sapiens) (UniProt P11229); assay: Cholinergic receptor muscarinic 1 (CHRM1) small molecule agonists, cell-based qHTS assay (AID 1963589); note: nearly all actives have a fitted effect of over 35% in size
How it was run: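 Stable CHRM1-CHO cells (human receptor) were incubated 18 h, dye-loaded for 1 h at 37 C and exposed to test compounds for agonist activity, with calcium-dependent fluorescence followed kinetically.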

[15] = cAMP Responsive Elements (CRE) small molecule agonists, cell-based qHTS assay (AID 1963590)
How it was run: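 FRET-based beta-lactamase readout (LiveBLAzer B/G, 2 h RT) quantified CRE activation in HEK 293T CRE-bla cells after 3 h treatment with DMSO-dissolved compounds.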

[16] = cAMP Responsive Elements (CRE) small molecule antagonists, cell-based qHTS assay (AID 1963591; active = well fitted inhibition curve with a large enough effect in the signal ratio in the repeat runs, not every such curve was filed as active; the % refers to the signal ratio)
How it was run: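 qHTS in CRE-bla HEK 293T cells: compound in DMSO, then 0.25 uM NKH477 (final), 3 h at 37 °C/5% CO2; beta-lactamase FRET read-out after 2 h substrate incubation.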

[17] = molecular target: Beta-2 adrenergic receptor (Homo sapiens) (UniProt P07550); assay: Adrenergic beta2 receptor (ADRB2) small molecule antagonists, cell-based qHTS assay (AID 1963592); note: series mostly up to about 92 µM; nearly all actives have a fitted effect of over 50% in size
How it was run: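 Cells (CHO, stable ADRB2 overexpression) incubated 18-20hr at 37C; compounds added from DMSO; agonist mix (1nM isoproterenol, 100uM IBMX, 25uM Ro-20-1724) added; 0.5hr RT; d2-cAMP and anti-cAMP-cryptate added; 1hr RT; 665/615 nm read.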

[18] = molecular target: D(2) dopamine receptor (Homo sapiens) (UniProt P14416); assay: Dopamine D2 receptor (DRD2) small molecule agonists, cell-based qHTS assay (AID 1963594); note: nearly all actives have a fitted effect of over 35% in size
How it was run: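 cAMP accumulation in DRD2-HEK293 cells measured by HTRF after 1 h detection; compounds added 10 min before NKH477 (200nM […]) forskolin-analogue stimulation, 30 min at room temperature, with Ro20-1724 present at 0.1 mM final.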

[19] = molecular target: D(2) dopamine receptor (Homo sapiens) (UniProt P14416); assay: Dopamine D2 receptor (DRD2) small molecule antagonists, cell-based qHTS assay (AID 1963595; active = well fitted inhibition curve with a large enough effect in the signal ratio in the repeat runs, with a control signal flat; the % refers to the signal ratio)
How it was run: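 Readout: HTRF cAMP, cAMP-d2 competing with cellular cAMP for anti-cAMP cryptate, read after 1 h. Cells: DRD2-HEK293. Conditions: 0.1 mM Ro20-1724, 12 nM quinpirole, 200 nM NKH477, 30 min RT.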

[20] = molecular target: Beta-2 adrenergic receptor (Homo sapiens) (UniProt P07550); assay: Adrenergic beta2 receptor (ADRB2) small molecule agonists, cell-based qHTS assay (AID 1963593);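 note: CHO cells stably overexpressing human ADRB2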
How it was run: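 CHO cells stably over-expressing ADRB2 were plated overnight at 37C, then dosed with compounds plus a stimulation mix containing 100uM IBMX and 25uM Ro-20-1724 for 0.5hr at room temperature. cAMP was measured by HTRF competition, 1hr.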

Measured: Potency

D(2) dopamine receptor (Homo sapiens), sequence (P14416 whole entry, looked up): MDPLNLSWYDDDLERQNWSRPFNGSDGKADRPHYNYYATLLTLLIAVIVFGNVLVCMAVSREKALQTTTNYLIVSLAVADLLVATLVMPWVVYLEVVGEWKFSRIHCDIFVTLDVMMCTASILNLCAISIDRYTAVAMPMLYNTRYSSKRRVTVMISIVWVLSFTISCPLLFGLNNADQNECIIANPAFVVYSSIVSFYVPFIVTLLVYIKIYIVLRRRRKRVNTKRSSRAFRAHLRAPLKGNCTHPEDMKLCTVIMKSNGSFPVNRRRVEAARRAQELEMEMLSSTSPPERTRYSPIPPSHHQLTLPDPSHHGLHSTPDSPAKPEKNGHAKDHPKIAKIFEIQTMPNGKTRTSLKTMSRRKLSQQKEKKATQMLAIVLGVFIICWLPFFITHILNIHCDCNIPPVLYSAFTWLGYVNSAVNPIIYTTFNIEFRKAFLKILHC
Gonadotropin-releasing hormone receptor (Homo sapiens), sequence (P30968 whole entry, looked up): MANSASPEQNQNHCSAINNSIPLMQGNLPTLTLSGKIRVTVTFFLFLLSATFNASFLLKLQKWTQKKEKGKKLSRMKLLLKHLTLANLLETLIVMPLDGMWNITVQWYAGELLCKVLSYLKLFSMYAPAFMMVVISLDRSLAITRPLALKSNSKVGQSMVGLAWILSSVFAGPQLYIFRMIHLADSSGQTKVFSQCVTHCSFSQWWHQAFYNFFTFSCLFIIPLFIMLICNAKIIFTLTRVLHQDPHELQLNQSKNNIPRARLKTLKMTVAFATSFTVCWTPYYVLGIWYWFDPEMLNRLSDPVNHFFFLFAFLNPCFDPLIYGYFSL
Muscarinic acetylcholine receptor M1 (Homo sapiens), sequence (P11229 whole entry, looked up): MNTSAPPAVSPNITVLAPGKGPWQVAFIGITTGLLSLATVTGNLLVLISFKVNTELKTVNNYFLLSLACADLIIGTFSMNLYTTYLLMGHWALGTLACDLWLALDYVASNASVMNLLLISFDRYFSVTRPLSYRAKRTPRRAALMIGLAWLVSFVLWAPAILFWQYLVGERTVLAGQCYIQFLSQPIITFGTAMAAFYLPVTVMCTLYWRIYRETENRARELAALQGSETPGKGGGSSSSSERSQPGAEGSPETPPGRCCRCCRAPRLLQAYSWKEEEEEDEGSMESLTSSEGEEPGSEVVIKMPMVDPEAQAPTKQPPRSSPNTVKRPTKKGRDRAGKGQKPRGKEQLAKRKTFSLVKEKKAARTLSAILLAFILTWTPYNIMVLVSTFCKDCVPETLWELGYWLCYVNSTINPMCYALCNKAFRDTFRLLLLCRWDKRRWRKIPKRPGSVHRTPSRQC
KiSS-1 receptor (Homo sapiens), sequence (Q969F8 whole entry, looked up): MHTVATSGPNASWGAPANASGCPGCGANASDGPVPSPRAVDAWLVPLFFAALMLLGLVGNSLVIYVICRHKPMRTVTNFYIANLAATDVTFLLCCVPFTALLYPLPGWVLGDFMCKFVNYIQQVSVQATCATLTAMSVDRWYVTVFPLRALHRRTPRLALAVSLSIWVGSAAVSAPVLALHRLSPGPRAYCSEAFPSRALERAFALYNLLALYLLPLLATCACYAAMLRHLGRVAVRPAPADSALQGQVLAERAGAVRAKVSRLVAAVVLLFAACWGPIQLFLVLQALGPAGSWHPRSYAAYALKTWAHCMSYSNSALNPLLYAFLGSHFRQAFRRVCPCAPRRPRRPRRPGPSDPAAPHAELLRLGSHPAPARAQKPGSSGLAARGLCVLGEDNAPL
5-hydroxytryptamine receptor 2A (Homo sapiens), sequence (P28223 whole entry, looked up): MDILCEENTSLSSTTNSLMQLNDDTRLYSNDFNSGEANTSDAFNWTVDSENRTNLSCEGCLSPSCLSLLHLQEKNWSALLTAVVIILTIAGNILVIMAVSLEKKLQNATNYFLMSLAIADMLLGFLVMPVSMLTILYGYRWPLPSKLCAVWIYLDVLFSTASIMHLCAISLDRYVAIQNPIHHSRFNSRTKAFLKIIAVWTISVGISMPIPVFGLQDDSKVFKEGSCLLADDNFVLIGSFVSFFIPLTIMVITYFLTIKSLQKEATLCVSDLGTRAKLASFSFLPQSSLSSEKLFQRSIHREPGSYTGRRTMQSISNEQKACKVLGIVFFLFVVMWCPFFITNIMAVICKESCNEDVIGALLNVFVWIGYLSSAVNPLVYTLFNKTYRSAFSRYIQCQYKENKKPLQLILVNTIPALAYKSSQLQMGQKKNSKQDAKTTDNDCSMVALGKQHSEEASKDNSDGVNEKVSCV
Beta-2 adrenergic receptor (Homo sapiens), sequence (P07550 whole entry, looked up): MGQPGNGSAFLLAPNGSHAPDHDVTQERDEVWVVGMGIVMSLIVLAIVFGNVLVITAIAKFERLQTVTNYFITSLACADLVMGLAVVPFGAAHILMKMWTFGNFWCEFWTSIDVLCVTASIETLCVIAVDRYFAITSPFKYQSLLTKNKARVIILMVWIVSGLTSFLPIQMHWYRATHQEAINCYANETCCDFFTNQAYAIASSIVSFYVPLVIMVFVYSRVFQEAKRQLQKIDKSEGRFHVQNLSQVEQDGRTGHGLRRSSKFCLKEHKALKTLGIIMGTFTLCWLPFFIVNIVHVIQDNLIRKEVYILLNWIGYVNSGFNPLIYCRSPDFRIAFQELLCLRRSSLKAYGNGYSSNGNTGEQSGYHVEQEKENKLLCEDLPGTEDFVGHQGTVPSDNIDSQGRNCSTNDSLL

CCNc1nc(N)nc(Cl)n1
inactive: [1] | [2] | [3] | [4] | [5] | [6] | [7] | [8] | [9] | [10] | [11] | [12] | [13] | [14] | [15] | [16] | [17] | [18] | [19]

Cc1ccc(C2OC[C@@H]3OC(c4ccc(C)cc4)O[C@H]([C@H](O)CO)[C@@H]3O2)cc1 (stereo not given in full)
inactive: [1] | [2] | [3] | [4] | [5] | [6] | [7] | [8] | [9] | [10] | [11] | [12] | [13] | [14] | [15] | [16] | [17] | [20] | [19]

NCCNCCNCCN
inactive: [1] | [2] | [3] | [4] | [5] | [6] | [7] | [8] | [9] | [10] | [11] | [13] | [14] | [15] | [16] | [20] | [18] | [19]

CCCCCCCCCCC
inactive: [1] | [2] | [3] | [4] | [5] | [6] | [7] | [8] | [9] | [11] | [12] | [13] | [14] | [15] | [16] | [17] | [19]

O=Cc1ccc(Cl)cc1
inactive: [1] | [2] | [3] | [4] | [5] | [6] | [7] | [8] | [9] | [10] | [11] | [12] | [13] | [14] | [15] | [16] | [18] | [19]

O=C(O)c1ccc(OCCN2CCCCC2)cc1
inactive: [1] | [2] | [3] | [4] | [5] | [6] | [7] | [8] | [9] | [10] | [11] | [12] | [13] | [14] | [15] | [16] | [18] | [19]

CN1C(=O)CC(C)(c2ccccc2)C1=O (stereo not given)
inactive: [1] | [2] | [3] | [4] | [5] | [6] | [7] | [8] | [9] | [11] | [12] | [13] | [14] | [15] | [16] | [17] | [20] | [18] | [19]

Nc1nc(=O)n([C@@H]2O[C@H](CO)[C@@H](O)[C@@H]2F)cc1I
inactive: [1] | [2] | [3] | [4] | [5] | [6] | [7] | [8] | [9] | [10] | [11] | [13] | [14] | [15] | [16] | [17] | [20] | [18] | [19]

CCCc1ccc(N)cc1
inactive: [1] | [2] | [3] | [4] | [5] | [6] | [7] | [8] | [9] | [10] | [11] | [12] | [13] | [14] | [15] | [16] | [17] | [18] | [19]

FC(F)(F)/C(=N\OCC1OCCO1)c1ccc(Cl)cc1
inactive: [1] | [2] | [3] | [4] | [5] | [6] | [7] | [8] | [9] | [10] | [11] | [13] | [14] | [15] | [16] | [17] | [18]

Cc1cc(C)cc(OCC2CNC(=O)O2)c1 (stereo not given)
inactive: [1] | [2] | [3] | [4] | [5] | [6] | [7] | [8] | [9] | [10] | [12] | [13] | [14] | [15] | [16] | [17] | [20] | [18] | [19]

CCC(C)SSC(C)CC (stereo not given)
inactive: [1] | [2] | [3] | [4] | [5] | [6] | [7] | [8] | [9] | [10] | [11] | [12] | [13] | [15] | [17] | [20] | [18] | [19]

OCC(O)CN1CCN(c2ccccc2)CC1 (stereo not given)
inactive: [1] | [2] | [3] | [4] | [5] | [6] | [7] | [8] | [9] | [10] | [11] | [12] | [13] | [15] | [16] | [17] | [20] | [19]

[Cl][In]([Cl])[Cl]
inactive: [1] | [2] | [3] | [4] | [5] | [6] | [7] | [8] | [9] | [10] | [11] | [12] | [14] | [15] | [16] | [17] | [18] | [19]

Fc1ccccc1-c1ccccc1
inactive: [1] | [2] | [3] | [4] | [5] | [6] | [7] | [8] | [9] | [10] | [11] | [12] | [13] | [14] | [15] | [16] | [17] | [18] | [19]
